Rows were chosen to be rich in hits. Some 4.8% of all compounds tested hit in one or more screens of this group.
AI-2 QS modul = Vibrio harveyi AI-2 quorum sensing modulation; Vibrio harveyi JMH597 AI-2 luminescence/OD600 ratio, 9 h; stronger effect = lower value; strain lacks LuxN and CqsS sensors; 0 = neutral-control median; activity change, % at 7.5 µM; 300,000 tested, 0.4% active; in the data active = activity change below about -75%, passing the limit was not always enough;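 note: luminescence divided by OD600 gain over 9 h not by final OD600 alone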
ALR inh = inhibitors of human sulfhydryl oxidase ALR. P55789. purified ALR, DTT oxidation, H2O2 HRP-luminol luminescence. inhibition, % (test concentration not listed). 290,000 tested, 3.8% active;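 active = mean replicate inhibition above about 79%, with every replicate also reaching it, limit read from the data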
Target sequence (P55789 whole entry, looked up): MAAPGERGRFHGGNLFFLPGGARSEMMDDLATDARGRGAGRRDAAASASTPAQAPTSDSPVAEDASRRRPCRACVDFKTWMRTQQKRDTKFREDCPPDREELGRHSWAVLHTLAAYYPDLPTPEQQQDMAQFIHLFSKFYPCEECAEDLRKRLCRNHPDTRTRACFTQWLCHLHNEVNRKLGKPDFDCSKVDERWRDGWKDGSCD
Mot1-301 SUMO = SUMOylation pathway inhibition by Mot1-301 growth rescue. S. cerevisiae Mot1-301 growth rescue, ATP luminescence, 38.5C; percent above DMSO median, 100 means doubled. growth rescue, % at 18.8 µM. 320,000 tested, 1% active. AID 2716;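 active = every valid replicate shows activation above 250% relative to neutral control wells; inactive = the rest, any valid replicate at or below 250%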;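 note: OY570 slx delta 5 strain wells were the positive control but not used for scaling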
HIF activator = HIF pathway transcriptional activation. U2OS HRE-luciferase reporter, luminescence; normalized: DMSO 0%, desferrioxamine 100%. activation, % at 7.5 µM (by protocol). 300,000 tested, 0.32% active. AID 1910;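 active = mean activation of at least 10% of the iron chelator positive control signal, with at least half of replicates also reaching 10%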
Mot1 SUMO dose = SUMO pathway inhibitors in yeast Mot1-301 growth. shares compounds with Mot1-301 SUMO. 2,300 tested, under 10 active. S. cerevisiae Mot1-301 galactose growth, ATP luminescence, 24 h; -100 = growth of slx-deleted rescue strain. growth activity, percent, % at 42 µM;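 active = Signal drops as the depositor expects, and the fitted half-maximal dose is no more than ten times the top valid tested dose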;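 note: more negative values mean stronger growth rescue toward the control strain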
* marks the source's active call; other numbers are inactive results; . = not tested or not shown; + = active, no number; [ ] = dose if it differs, or a comment.

SMILES	AI-2 QS modul	ALR inh	Mot1-301 SUMO	HIF activator	Mot1 SUMO dose
Nc1n[nH]c(N)c1N=Nc1ccc(Cl)cc1Cl	6	8	-6	1	.
COCCn1c(SCC(=O)NCc2cccs2)nnc1-c1ccc(OC)cc1	22	-1	916*	0	-1
COCCN(C(=O)C1CC1)c1nnc(-c2ccc(C)cc2)s1	11	-4	731*	3	0
CCOC(=O)NC1(Nc2ccc(C)cc2)Oc2ccccc2O1	21	11	445*	1	0
Cc1nc(-c2cccc(S(=O)(=O)N3CCOCC3)c2)cs1	38	99*	730*	0	0
CCOC(=O)c1c(S(=O)(=O)NCC(=O)N2CCN(c3ccc(F)cc3)CC2)c(C)n(C)c1C	28	10	9	0	.
Cc1c(C2(O)CCCCC2)[nH]c2ccc(C#N)cc12	.	0	370*	.	0
O=C(NCc1nnc(SCC(=O)N2CCCCC2)o1)c1c(F)cccc1Cl	28	4	14	1	.
CCc1c(C)nc2cc(-c3cccc(Br)c3)[nH]n2c1=O	8	-7	-4	-5	.
O=C(COc1ncnc2c(Cl)cc(Cl)cc12)NCCC1=CCCCC1	4	.	420*	0	0
COC(=O)Cn1nc(C)c2ccccc2c1=O	-15	4	-5	-47	.
C=C(C)Cc1c(C)c(C#N)c2[nH]c3ccccc3n2c1=O	20	6	690*	-8	-1
CCCOC(=O)C1=C(C)NC2=C(C(=O)CCC2)C1c1cccs1 (configuration not stated)	17	5	451*	-1	0
CC(NC(=O)Cc1ccsc1)c1ccc(Cl)cc1Cl (configuration not stated)	12	.	17	0	.
Cc1cc(Cl)c2oc(C(=O)N3CCCCC3CCN3CCCC3=O)c(C)c2c1 (configuration not stated)	20	4	22	0	.
Cn1c(COc2ccccc2O)[n+](C)c2ccccc21	-4	35	-6	0	.
O=C(NNC(=S)Nc1cccc(Cl)c1)c1ccccc1OC(F)F	29	.	-5	0	.
CC(C)(C)c1ccc(C(=O)N2CCNCC2)cc1	-3	-5	-7	0	.
CC1(C)CC(=O)c2cnc(NC(=O)CSc3nc4ccccc4o3)nc2C1	15	-19	851*	0	1
COc1ccc(C(=O)CSc2nnc3ccc(-c4ccccn4)nn23)cc1	17	-1	745*	0	1
Cc1c(CCC(=O)N[C@@H](CC(C)C)C(=O)O)c(=O)oc2cc3oc4c(c3cc12)CCCC4	17	0	3	-2	.
N#CCCN(C(=O)COC(=O)CCN=C1NS(=O)(=O)c2ccccc21)c1ccc(F)cc1	-2	-3	11	0	.
O=C(C[C@H]1C/C=C\CC[C@@H](Cc2ccc(F)cc2)C(=O)OC[C@H]2CCCN2C1=O)NCCO	.	-2	0	.	.
NC(=O)NC(=O)COC(=O)/C=C/c1cccs1	9	4	405*	0	0
O=C(O)C1C2CCC(O2)C1C(=O)NCCC1=CCCCC1 (configuration not stated)	13	-12	364*	0	0
SMILES	AI-2 QS modul	ALR inh	Mot1-301 SUMO	HIF activator	Mot1 SUMO dose
Clc1ccc(CN=C2Nc3ccccc3CS2)cc1	-42	-7	-30	5	.
CCC(Oc1ccccc1)C(=O)NCCCN1CCOCC1 (configuration not stated)	-15	8	-18	0	.
O=C(O)c1cccc(-n2c(/C=C/c3ccc([N+](=O)[O-])cc3)nc3ccccc3c2=O)c1	4	17	10	-1	.
O=c1c2ccccc2ncn1Cc1ccc2c(c1)OCO2	17	-1	428*	-1	1
O=C(CCCC(=O)N/N=C/c1ccccc1C(=O)O)N/N=C/c1ccccc1C(=O)O	33	-8	419*	1	1
CC1(C(=O)Nc2cccc(-n3cnnn3)c2)Cc2ccccc2C(=O)O1 (configuration not stated)	.	3	408*	.	0
C=C1/C=C(\C)[C@](C)(O)C[C@H](O)CC(=O)[C@H](O)[C@@H](O)[C@H](C)C[C@H](C)OC(=O)/C(C)=C/CC/C=C/[C@@H]2O[C@H]2C[C@H](C)C1	.	-1	-43	.	.
Cc1ccc(C)c(N2CCN(C(c3ccncc3)c3nnnn3Cc3ccccc3)CC2)c1 (configuration not stated)	35	-10	422*	0	1[21 µM]
Cc1ccccc1CSCC(=O)Nc1ccccc1-c1ccccc1	5	-23	14	3	.

High-throughput results: PubChem BioAssay, Broad Institute
